Screens as filed in PubChem BioAssay.
Sampled rows, rich in hits. Any-hit rate of the full collection: about 4.6%.
tim10-1 inh = growth inhibitors of tim10-1 mutant yeast; S. cerevisiae tim10-1 ts strain growth, BacTiter-Glo, 24 h; inhibition, % at 20 µM; hit rate 2.2% among 330,000;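 active = inhibition of at least 40%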;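 note: mutant grown at 25 °C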
NLRP3 yeast inh = NALP3 inhibition in yeast | Yeast reconstituted NLRP3/ASC/caspase-1, beta-gal luminescence, 24 h | hit rate 0.39% among 330,000 | inhibition, % at 10 µM;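 active = inhibition of 50% or more; inactive = inhibition below 50%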
SKKanGAS inh = SKKanGAS growth inhibition | S. pyogenes SKKanGAS, kanamycin growth, BacTiter-Glo, 6 h | inhibition, % at 7.5 µM | hit rate 1.3% among 300,000 | AID 1662;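 active = mean replicate score, as percent of positive control median, at least 50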;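 note: strain carries kanamycin resistance gene driven by streptokinase promoter and grows in 40 µg/ml kanamycin; loss of luminescence reflects streptokinase promoter inhibition or plain growth inhibition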
tim23-1 inh = tim23-1 yeast growth inhibition. S. cerevisiae tim23-1 growth, BacTiter-Glo luminescence, 24 h. inhibition, % at 20 µM. hit rate 1.3% among 330,000. AID 463212;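 active = growth inhibition of the mutant yeast at or above 50%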;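 note: temperature-sensitive mutant grown at 25 °C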
TIM10 inh = growth inhibitors of TIM10 yeast strain | inhibition, % at 10 µM | AID 463195 | S. cerevisiae TIM10 strain growth, BacTiter-Glo luminescence, 24 h | hit rate 1.4% among 330,000;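 active = inhibition of 40% or more at the single tested concentration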;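 note: wild-type TIM10 isogenic control strain grown at permissive 25 °C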
tim10 confirm = TIM10 yeast growth inhibition, confirmed; hit rate 63% among 4,600; inhibition, % at 10 µM; shares compounds with TIM10 inh; AID 463215; S. cerevisiae tim10 strain growth, BacTiter-Glo luminescence, 24 h;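 active = inhibition of yeast growth at or above a set limit in either of two replicates at 10 µM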; note: this counterscreen used the strain with wild-type TIM10
Numbers stand for hits; . = inactive; ? = inconclusive; / = not tested or not shown.

SMILES	tim10-1 inh	NLRP3 yeast inh	SKKanGAS inh	tim23-1 inh	TIM10 inh	tim10 confirm
S=C(NCc1ccccc1)N1CCN(c2cccc(Cl)c2)CC1	.	.	.	.	46	.
CC(=O)Nc1ccc(-c2nnn(CC(=O)c3ccccc3)n2)cc1Cl	.	.	.	.	47	36
O=C(NC12CC3CC(CC(C3)C1)C2)c1ccc(-c2ccc(Br)cc2)o1	.	.	56	.	49	54
COc1ccc(C(=O)NCC(=O)Nc2ccc(F)cc2)cc1OC	.	.	.	.	50	.
CC(=O)Nc1ccc(N=Cc2c(O)c3ccccc3oc2=O)cc1	.	.	.	.	.	/
CC(=O)c1ccc(OC(=O)N(c2ccccc2)c2ccccc2)cc1	.	.	.	.	63	.
O=C(Nc1nc(-c2ccccn2)cs1)C12CC3CC(CC(O)(C3)C1)C2	.	.	?	.	.	/
Cc1cc(C)c(S(=O)(=O)NCc2nc3nc(C)cc(C)n3n2)c(C)c1	.	.	.	.	.	/
COc1ccc(/C=C/C(=O)c2ccc(Cl)cc2)c(OC)c1	.	.	.	.	44	.
CN(C)c1ccc(C(=O)NCC(c2cccs2)N2CCOCC2)cc1 (centres undefined)	.	.	/	.	.	/
CCCOc1ccc(CC(=O)NNC(=S)Nc2ccccc2)cc1Br	.	.	.	.	46	27
O=C(CSCc1ccccc1)N/N=C/c1ccccc1OCc1ccccc1	.	.	.	.	.	/
COc1cccc(-c2c(NC(=O)c3ccco3)oc3ccc(Cl)cc3c2=O)c1	.	.	.	.	.	/
O=C(Oc1coc(CSc2ncccn2)cc1=O)c1ccc(Br)o1	.	.	.	.	44	.
CC1(C)CC(=O)C2=C(C1)Nc1ccccc1NC2c1ccc([N+](=O)[O-])cc1 (centres undefined)	.	.	.	.	.	/
Cc1cc(C)nc(SCc2ccc(C(=O)N/N=C3\CC(C)CC(C)(C)C3)cc2)n1 (centres undefined)	.	.	.	.	40	.
CCOC(=O)c1cnn(-c2ccc(NS(=O)(=O)c3ccc(Cl)cc3)cc2)c1C(F)(F)F	.	.	55	.	52	.
COc1ccc(Br)cc1/C=N/NC(=O)c1cc(Br)ccc1O	.	.	.	.	.	/
COc1ccc(NC(=S)NC(NC(=O)/C=C/c2ccccc2)C(Cl)(Cl)Cl)cc1 (centres undefined)	.	.	.	.	.	/
O=C1NC2(C=Cc3c(ccc4ccccc34)O2)Oc2ccccc21 (centres undefined)	.	.	.	.	41	.
CC(C)(C)OC(=O)NCCc1nnc(SCC(=O)Nc2cccc(Cl)c2)o1	.	.	.	.	.	/
CCN(Cc1ccccc1)C(=O)C1CCN(c2ncnc3c2nc2n3CCCCC2)CC1	.	.	.	.	.	/
CCOC(=O)c1cc(NC(=O)NC2CCCCC2)c(C)nc1C	.	.	.	.	.	/
O=C(NC(=S)N(CCCCO)C1CCCCC1)c1sc2ccccc2c1Cl	.	.	89	.	43	.
O=C(N/C(=C\c1ccc(Br)cc1)C(=O)N1CCCC1)c1cccs1	.	.	.	.	.	/
SMILES	tim10-1 inh	NLRP3 yeast inh	SKKanGAS inh	tim23-1 inh	TIM10 inh	tim10 confirm
CC(C)CNC(=S)NC(=O)c1ccc(Cl)cc1Cl	.	.	.	.	55	52
O=C(CCCN1C(=O)/C(=C\c2cccc(Br)c2)SC1=S)Nc1cccnc1	.	.	.	.	45	.
COc1ccc(OCC(=O)N2CCC(n3nccc3NC(=O)C3CC3)CC2)cc1	.	.	.	.	.	/
Cc1cc(NCCCO)n2nc(-c3cccs3)cc2n1	.	.	.	.	.	/
Cc1cccc(C(=O)NCCNc2nc3cc(C)c(C)cc3cc2C)c1	.	.	.	.	45	39
Cc1cccc(CSCCNC(=S)Nc2ccccc2)c1	.	.	.	.	48	.
Cc1[nH]c2ccccc2c1C(C#N)(C#N)C1C(=O)c2ccccc2C1=O	.	.	65	.	63	78
C/C(=N\O)c1c(C)c2ccccc2n1C	.	.	.	.	.	/
Cc1cc(NC(=O)c2cc(-c3cccnc3)nc3c(C)c(C)ccc23)no1	.	.	.	.	.	/
Cc1cc(C(=O)OCC(=O)NC(C)c2ccc(F)cc2)c(C)o1 (centres undefined)	.	.	/	.	.	/
Cc1ccc(NC(=O)c2ccc3c(c2)OCCO3)cc1S(=O)(=O)Nc1cccc(Cl)c1	.	.	.	.	43	.
